These results are taken from PubChem BioAssay (NCI).

This is part of a sample that, as a whole, favours compounds with a hit. Of some 79,000 tested, about 15% had one in any assay. Values without a mark were called inactive. Activity calls are given as the source filed them. Rule as the data show it: active = growth inhibition above about 70%; inactive = the rest.

The nature of assay [1]: NCI Yeast Anticancer Drug Screen. Data for the rad50 strain (AID 155).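 Also: 0% = growth of vehicle-only cultures of the same strain.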 The conditions noted are these: S. cerevisiae rad50 strain growth inhibition; at 50.0 µM; hits give high values. Put shortly: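 DNA repair mutant yeast, compound exposure, growth read-out; inhibition is taken relative to vehicle.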
Assay [2] in a line: NCI Yeast Anticancer Drug Screen. Data for the mec2-1 strain (AID 157). Conditions: S. cerevisiae mec2-1 strain, at 50.0 µM, hits give high values. Put shortly:
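Compounds were applied to mec2-1 yeast cells. Their growth was then compared with that of vehicle-treated cultures to give growth inhibition.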

The nature of assay [3]: NCI Yeast Anticancer Drug Screen. Data for the sgs1 mgt1 strain (AID 161).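 Also: 0% = growth of cultures given vehicle only.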 The conditions noted are these: S. cerevisiae sgs1 mgt1 strain, at 50.0 µM, hits give high values. Put shortly:
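Compounds are added to genetically altered yeast, and growth is compared with cultures given vehicle alone to give percent inhibition.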

A short description of assay [4]: NCI Yeast Anticancer Drug Screen. Data for the cln2 rad14 strain (AID 165).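 Also: 0% = growth equal to vehicle treated cultures.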 The conditions noted are these: S. cerevisiae cln2 rad14 strain, at 50.0 µM, hits give high values. Put shortly: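 Strain: cln2 rad14 yeast, altered in cell cycle control and DNA damage repair. Read-out: growth inhibition vs vehicle.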
The nature of assay [5]: NCI Yeast Anticancer Drug Screen. Data for the bub3 strain (AID 167). The conditions noted are these: S. cerevisiae bub3 mutant strain, at 50.0 µM, hits give high values. Put shortly: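 In this screen, a yeast mutant lacking normal mitotic checkpoint function is challenged with compound. Relative growth versus vehicle gives the inhibition value.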
A short description of assay [6]: NCI Yeast Anticancer Drug Screen. Data for the mlh1 rad18 strain (AID 175). The conditions noted are these: S. cerevisiae mlh1 rad18 strain growth inhibition; at 50.0 µM; hits give high values. Put shortly:
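A repair-deficient yeast strain is exposed to test compound, and growth is scored relative to vehicle-treated controls.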

For the compound `Cc1ccc(OC(=O)Nc2ccc(C(=O)O)c(O)c2)cc1`, the growth inhibition in assay [1] is -10.9%; in assay [2], 8.3%; in assay [3] it was 9.2%; in assay [4], -6.75%; in assay [5], -4.7%; in assay [6], -5.2%.
With `CC1CC(NN(C)C)C2(C(N)=O)C(N)=NC(=O)C12C#N` (stereo not given), the growth inhibition in assay [1] is 5.45%; in assay [2], 9.15%; in assay [3] it was -23.9%; in assay [4] it was 3.8%; in assay [5], -24.7%; in assay [6] it was -46.1%.
With `CCCCCCCC(=O)N(CCCCC)CCCCC`, the growth inhibition in assay [1] is 66.5%; in assay [2] it was 77.2% (active); in assay [3], 77.2% (active); in assay [4] it was 74% (active); in assay [5], 66.5%; in assay [6], 66.5%.
Consider `CCCCCCCCCCCCCCCCS(=O)(=O)N/N=C(/c1ccccc1Cl)N1CCOCC1`, for which the growth inhibition in assay [1] is -10.6%; in assay [2], -35.4%; in assay [3], -7.1%; in assay [4], 16.4%; in assay [5], -22.6%; in assay [6], -6.75%.
In the case of `COC(=O)CCC(N)C(=O)O` (stereo not given), the growth inhibition in assay [1] is 10.2%; in assay [2], -11.2%; in assay [3], -7.15%; in assay [4] it was -10.3%; in assay [5], -24.9%; in assay [6], -4.2%.
As for `c1ccc2c3c(ccc2c1)CCCC3`, the growth inhibition is 7.5% in assay [1]; -2.15% in assay [2]; 2.9% in assay [3]; -8% in assay [4]; 15.9% in assay [5]; 0.7% in assay [6].
For `CSc1ccc([C@@H](O)[C@H](CO)NC(=O)C(Cl)Cl)cc1`, the growth inhibition in assay [1] is 72.9% (active); in assay [2], 90.2% (active); in assay [3], 88.4% (active); in assay [4], 31.6%; in assay [5], 74.1% (active); in assay [6], 47.6%.
Consider `CC(C)CCOC(=O)NC1c2ccccc2Oc2ccccc21`, for which the growth inhibition in assay [1] was -10%; in assay [2] it was 3.55%; in assay [3], 3.65%; in assay [4] it was 18%; in assay [5] it was 0.1%; in assay [6], -1.3%.
Take `CON(C)c1nc(N(C)OC)nc(N(C)OC)n1`: the growth inhibition was -8.05% in assay [1]; -48.2% in assay [2]; -28.8% in assay [3]; 7.85% in assay [4]; -22.9% in assay [5]; -12.5% in assay [6].
`CSc1ccc(NC(=O)Nc2ccc(Cl)cc2C(=O)c2ccccc2)cc1`: the growth inhibition in assay [1] is 96.5% (active); in assay [2] it was 97.8% (active); in assay [3] it was 93.7% (active); in assay [4], 98% (active); in assay [5], 88.5% (active); in assay [6] it was 97.8% (active).
In the case of `ON(C(=NCc1ccccc1)c1ccccc1)c1ccccc1`, the growth inhibition in assay [1] was 2.25%; in assay [2], 10.6%; in assay [3], 9.65%; in assay [4], -17.4%; in assay [5], 12.4%; in assay [6] it was 14.7%.
For `O=S(=O)(O)c1ccc(-c2nc3ccccc3[nH]2)cc1`, the growth inhibition in assay [1] is 1.6%; in assay [2], 8.5%; in assay [3], 4.65%; in assay [4], 6%; in assay [5] it was 28.2%; in assay [6], -18.9%.
As to `O=C(c1ccccc1)N1CCOCC1`, the growth inhibition in assay [1] was 9.75%; in assay [2] it was -2.5%; in assay [3], -3.25%; in assay [4], 12.3%; in assay [5] it was -0.75%; in assay [6], 13.2%.
With `COc1ccccc1C(=O)NO`, the growth inhibition in assay [1] was -14.1%; in assay [2], -27.2%; in assay [3] it was -22.9%; in assay [4] it was 8.05%; in assay [5], -14.2%; in assay [6], -7.55%.
Take `CCN(CC)CC(C)(C)C(O)c1ccc(OC)c2ccccc12` (stereo not given): the growth inhibition was -6.15% in assay [1]; 7.3% in assay [2]; 17.9% in assay [3]; -26.8% in assay [4]; 9.45% in assay [5]; 8.8% in assay [6].
With `O=C(Nc1c(Oc2ccc(Cl)c(Cl)c2)ccc(Cl)c1S(=O)(=O)O)Nc1c(Oc2ccc(Cl)c(Cl)c2)ccc(Cl)c1S(=O)(=O)O`, the growth inhibition in assay [1] is 22.2%; in assay [2] it was -3.25%; in assay [3], 13.9%; in assay [4], 11.7%; in assay [5], 22.1%; in assay [6], 22.2%.
Turning to `CC(=O)OC1=NCC(OC(C)=O)=NC1`, the growth inhibition was 5.2% in assay [1]; 13.9% in assay [2]; 2.25% in assay [3]; -16.9% in assay [4]; 2.65% in assay [5]; 6.5% in assay [6].
Take `CC(=O)OCC(OC(C)=O)C(OC(C)=O)C(OC(C)=O)C(OC(C)=O)c1cnn(-c2ccccc2)n1` (stereo not given): the growth inhibition in assay [1] is 15.9%; in assay [2], -1.85%; in assay [3], 11.6%; in assay [4], 32.1%; in assay [5], 6.05%; in assay [6], -10.6%.
For `Cc1ccc(S(=O)[O-])cc1.Cc1ccc(S(=O)[O-])cc1.[Zn+2]`, the growth inhibition was 26.9% in assay [1]; 1.05% in assay [2]; 16% in assay [3]; 14.8% in assay [4]; -1.95% in assay [5]; 0.4% in assay [6].
As to `CC#CC(O)(C(=O)OC1CCC2CCC1N2C)C1CCCC1` (stereo not given), the growth inhibition is -25.5% in assay [1]; -8.9% in assay [2]; -23.3% in assay [3]; 6.2% in assay [4]; -3.4% in assay [5]; -4.65% in assay [6].
